Assay results as given in PubChem BioAssay (NCI).
This is part of a sample that, as a whole, favours compounds with a hit. Of some 79,000 tested, about 15% had one in any assay. Values without a mark were called inactive. The source made the active and inactive calls. Rule as the data show it: active = growth inhibition above about 70%; inactive = the rest.

Columns and labels:
[1] = NCI Yeast Anticancer Drug Screen. Data for the rad52 strain (AID 147);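 also: 0% = growth of vehicle-treated control cultures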; conditions: S. cerevisiae rad52 mutant growth inhibition, stronger effect = higher value
Outline: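 Inhibition of yeast growth, referenced to vehicle controls, was the measured output for a strain with defective DNA damage repair.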

[2] = NCI Yeast Anticancer Drug Screen. Data for the wt1 strain (AID 149);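 also: 0% = growth of vehicle-treated wt1 cultures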; conditions: S. cerevisiae wt1 strain (SPY 50644) growth inhibition, stronger effect = higher value
Outline: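 Growth inhibition read against vehicle controls after compound exposure of the wt1 yeast strain.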

[3] = NCI Yeast Anticancer Drug Screen. Data for the rad50EPP+ strain (AID 151);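 also: 0% = growth of vehicle-treated control cultures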; conditions: S. cerevisiae rad50 mutant strain, stronger effect = higher value
Outline: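 Genetically defined yeast (rad50EPP+, DNA damage repair alteration) is grown with compound, and inhibition of growth is expressed relative to vehicle-treated controls.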

[4] = NCI Yeast Anticancer Drug Screen. Data for the mgt1 strain (AID 153); conditions: S. cerevisiae mgt1 mutant growth inhibition, stronger effect = higher value
Outline: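 In the mgt1 strain, test compounds were added and growth inhibition was determined relative to vehicle-treated controls.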

[5] = NCI Yeast Anticancer Drug Screen. Data for the rad50 strain (AID 155);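 also: 0% = growth of vehicle-only cultures of the same strain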; conditions: S. cerevisiae rad50 strain growth inhibition, stronger effect = higher value
Outline: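 Readout: growth inhibition relative to vehicle-treated cultures. Compound exposure was carried out in a genetically defined yeast strain deficient in DNA damage repair.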

[6] = NCI Yeast Anticancer Drug Screen. Data for the mec2-1 strain (AID 157); conditions: S. cerevisiae mec2-1 strain, stronger effect = higher value
Outline: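 Each compound was tested on mec2-1 yeast, a strain altered in DNA damage repair or cell cycle control. Growth inhibition is reported relative to vehicle.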

[7] = NCI Yeast Anticancer Drug Screen. Data for the rad14 strain (AID 159);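 also: 0% = growth of vehicle-treated control cultures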; conditions: S. cerevisiae rad14 strain growth inhibition, stronger effect = higher value
Outline: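 Growth inhibition vs vehicle controls; genetically altered yeast strain (DNA damage repair defect) treated with test compounds.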

[8] = NCI Yeast Anticancer Drug Screen. Data for the sgs1 mgt1 strain (AID 161);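 also: 0% = growth of cultures given vehicle only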; conditions: S. cerevisiae sgs1 mgt1 strain, stronger effect = higher value
Outline: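 Genetically altered yeast, compound exposure, growth inhibition relative to vehicle.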

[9] = NCI Yeast Anticancer Drug Screen. Data for the CLN2oe strain (AID 163);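 also: 0% = growth of vehicle-only control cultures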; conditions: S. cerevisiae CLN2oe strain, stronger effect = higher value
Outline: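 First, the altered yeast strain was treated with each compound; second, its growth was measured; finally, inhibition was derived by comparison with vehicle controls.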

[10] = NCI Yeast Anticancer Drug Screen. Data for the cln2 rad14 strain (AID 165);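 also: 0% = growth equal to vehicle treated cultures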; conditions: S. cerevisiae cln2 rad14 strain, stronger effect = higher value
Outline: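 Test compounds were added to cln2 rad14 yeast cultures; inhibition of growth was then determined by comparison with vehicle treatment.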

[11] = NCI Yeast Anticancer Drug Screen. Data for the bub3 strain (AID 167); conditions: S. cerevisiae bub3 mutant strain, stronger effect = higher value
Outline: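 Readout: yeast growth inhibition, expressed relative to vehicle-only wells. The test organism is a mutant strain from a panel with lesions in DNA repair or checkpoint genes.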

[12] = NCI Yeast Anticancer Drug Screen. Data for the wt2 strain (AID 169);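 also: 0% = growth of vehicle-treated yeast cultures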; conditions: S. cerevisiae wt2 strain growth inhibition, stronger effect = higher value
Outline: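 The panel's yeast strains carry defined changes in DNA repair or cell cycle genes. Each strain is grown with compound, and growth loss is scored relative to vehicle.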

[13] = NCI Yeast Anticancer Drug Screen. Data for the mlh1 strain (AID 171);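 also: 0% = growth of vehicle-treated control cultures of the same strain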; conditions: S. cerevisiae mlh1 strain growth inhibition, stronger effect = higher value
Outline: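 Inhibition values reflect reduced yeast growth in the presence of compound, referenced to vehicle controls, using a strain chosen for its alteration in DNA repair or cell cycle control.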

[14] = NCI Yeast Anticancer Drug Screen. Data for the sgs1 strain (AID 173);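 also: 0% = growth of vehicle-only control cultures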; conditions: S. cerevisiae sgs1 mutant, stronger effect = higher value
Outline: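 Vehicle-treated cultures served as reference for growth inhibition of a yeast strain altered in DNA damage repair or cell cycle control after compound exposure.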

[15] = NCI Yeast Anticancer Drug Screen. Data for the mlh1 rad18 strain (AID 175); conditions: S. cerevisiae mlh1 rad18 strain growth inhibition, stronger effect = higher value
Outline: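 Inhibition values reflect reduced growth of mutant yeast versus vehicle-treated controls following compound exposure; the mutations affect DNA damage repair.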

[16] = NCI Yeast Anticancer Drug Screen. Data for the rad18 strain (AID 177); conditions: S. cerevisiae rad18 mutant growth inhibition, stronger effect = higher value
Outline: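 Steps: expose repair-mutant yeast to compound; measure growth; express as inhibition relative to vehicle control.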

[17] = at 5.0 µM (retest, dose inferred, filed as 0.5)
[18] = at 50.0 µM (retest, dose inferred, filed as 5.0)

## C(=N/NC1=NCCN1)/c1c2ccccc2c(/C=N\NC2=NCCN2)c2ccccc12
[1]; at 1.2 µM
  growth inhibition: 70% (active)
[1]; at 3.7 µM
  growth inhibition: 86% (active)
[1]; at 11.0 µM
  growth inhibition: 94% (active)
[1]; at 33.0 µM
  growth inhibition: 94% (active)
[1]; at 100.0 µM
  growth inhibition: 96% (active)
[2]; at 1.2 µM
  growth inhibition: -4%
[2]; at 3.7 µM
  growth inhibition: 9%
[2]; at 11.0 µM
  growth inhibition: 9%
[2]; at 33.0 µM
  growth inhibition: 52%
[2]; at 100.0 µM
  growth inhibition: 86% (active)
[3]; at 1.2 µM
  growth inhibition: 6%
[3]; at 3.7 µM
  growth inhibition: 33%
[3]; at 11.0 µM
  growth inhibition: 81% (active)
[3]; at 33.0 µM
  growth inhibition: 92% (active)
[3]; at 100.0 µM
  growth inhibition: 94% (active)
[4]; at 1.2 µM
  growth inhibition: -8%
[4]; at 3.7 µM
  growth inhibition: -6%
[4]; at 11.0 µM
  growth inhibition: 4%
[4]; at 33.0 µM
  growth inhibition: 64%
[4]; at 100.0 µM
  growth inhibition: 90% (active)
[5]; at 1.2 µM
  growth inhibition: 63%
[5]; at 3.7 µM
  growth inhibition: 85% (active)
[5]; [17]
  growth inhibition: 74% (active)
[5]; at 11.0 µM
  growth inhibition: 93% (active)
[5]; at 33.0 µM
  growth inhibition: 94% (active)
[5]; [18]
  growth inhibition: 88% (active)
[5]; at 50.0 µM
  growth inhibition: 82.2% (active)
[5]; at 100.0 µM
  growth inhibition: 94% (active)
[6]; at 1.2 µM
  growth inhibition: 6%
[6]; at 3.7 µM
  growth inhibition: 1%
[6]; [17]
  growth inhibition: -13%
[6]; at 11.0 µM
  growth inhibition: 20%
[6]; at 33.0 µM
  growth inhibition: 81% (active)
[6]; [18]
  growth inhibition: 80% (active)
[6]; at 50.0 µM
  growth inhibition: 83.6% (active)
[6]; at 100.0 µM
  growth inhibition: 90% (active)
[7]; at 1.2 µM
  growth inhibition: -9%
[7]; at 3.7 µM
  growth inhibition: -25%
[7]; at 11.0 µM
  growth inhibition: -3%
[7]; at 33.0 µM
  growth inhibition: 67%
[7]; at 100.0 µM
  growth inhibition: 89% (active)
[8]; [17]
  growth inhibition: -7%
[8]; [18]
  growth inhibition: 90% (active)
[8]; at 50.0 µM
  growth inhibition: 85.2% (active)
[9]; at 1.2 µM
  growth inhibition: -2%
[9]; at 3.7 µM
  growth inhibition: -12%
[9]; at 11.0 µM
  growth inhibition: 13%
[9]; at 33.0 µM
  growth inhibition: 58%
[9]; at 100.0 µM
  growth inhibition: 84% (active)
[10]; [17]
  growth inhibition: 7%
[10]; [18]
  growth inhibition: 56%
[10]; at 50.0 µM
  growth inhibition: 62.5%
[11]; at 1.2 µM
  growth inhibition: -17%
[11]; at 3.7 µM
  growth inhibition: -21%
[11]; [17]
  growth inhibition: -35%
[11]; at 11.0 µM
  growth inhibition: -17%
[11]; at 33.0 µM
  growth inhibition: 58%
[11]; [18]
  growth inhibition: 83% (active)
[11]; at 50.0 µM
  growth inhibition: 79.7% (active)
[11]; at 100.0 µM
  growth inhibition: 88% (active)
[12]; at 1.2 µM
  growth inhibition: -4%
[12]; at 3.7 µM
  growth inhibition: -6%
[12]; at 11.0 µM
  growth inhibition: 11%
[12]; at 33.0 µM
  growth inhibition: 79% (active)
[12]; at 100.0 µM
  growth inhibition: 86% (active)
[13]; at 1.2 µM
  growth inhibition: 11%
[13]; at 3.7 µM
  growth inhibition: 16%
[13]; at 11.0 µM
  growth inhibition: 21%
[13]; at 33.0 µM
  growth inhibition: 73% (active)
[13]; at 100.0 µM
  growth inhibition: 90% (active)
[14]; at 1.2 µM
  growth inhibition: 0%
[14]; at 3.7 µM
  growth inhibition: 8%
[14]; at 11.0 µM
  growth inhibition: 22%
[14]; at 33.0 µM
  growth inhibition: 81% (active)
[14]; at 100.0 µM
  growth inhibition: 92% (active)
[15]; [17]
  growth inhibition: -14%
[15]; [18]
  growth inhibition: 83% (active)
[16]; at 1.2 µM
  growth inhibition: -3%
[16]; at 3.7 µM
  growth inhibition: -6%
[16]; at 11.0 µM
  growth inhibition: 4%
[16]; at 33.0 µM
  growth inhibition: 78% (active)
[16]; at 100.0 µM
  growth inhibition: 92% (active)
